The record followed here is PubChem BioAssay (NCI).

Values joined by “and” are separate entries in the source; they are usually repeats but may differ in a detail not shown here. Identical values can stand only once. The panel holds about 79,000 compounds, 15% with a hit somewhere; the sample as a whole holds those more often. Some compounds were tested as several samples or in several runs, with calls that do not always agree. Active and inactive are the calls of the source. No stated cut-off is given here; in the data, active means growth inhibition above about 70%; inactive means the rest.

The nature of this assay: NCI Yeast Anticancer Drug Screen. Data for the rad50 strain (AID 155).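 Further: 0% = growth of vehicle-only cultures of the same strain.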 The settings on record: S. cerevisiae rad50 strain growth inhibition; at 50.0 µM; stronger effect = higher value. The method, boiled down:
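A DNA repair-deficient yeast mutant serves as the test organism; compound-induced growth inhibition is calculated against vehicle-treated cells.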
For the molecule `Oc1c(Cl)cc(Cl)cc1Cc1cc(Cl)cc(Cl)c1O`, the growth inhibition is 98.2% (active) and 99% (active).

In the case of `COc1cc(OC)c(OC)cc1/C=C\c1ccnc2ccccc12`, the growth inhibition was 33.8% (inactive).

In the case of `CC(C)C1=CC23CCC4C(C)(C(=O)O)CCCC4(C)C2CC1C1C(=O)OC(=O)C13` (centres undefined), the growth inhibition was 99.3% (active) and 99.5% (active).

For the molecule `CN(C)c1nc(N)c(C#N)c(C#N)c1C#N`, the growth inhibition is 69.6% (inactive).

As to `C/C(=N\NC(=S)N1CCN(c2ccccn2)CC1)c1nccs1`, the growth inhibition is 86.5% (active).

`CCCCCCCCCCCCCCCCCCOCC(COP(=O)([O-])OCC[N+](C)(C)C)OC` (centres undefined): the growth inhibition was 90% (active) and 20.7% (inactive).

For the molecule `COc1ccc2nc(C)cc(NCCCCCCCCCNc3cc(C)nc4ccc(OC)cc34)c2c1`, the growth inhibition is 83.4% (active).

For the molecule `CC1CC[P+](c2ccccc2)(c2ccccc2)c2c1ccc1ccccc21` (centres undefined), the growth inhibition was 84.9% (active).

Consider `CC(C)C1=C(O)C2=C(C(=O)C1=O)C1(C)CCCC(C)(C)C1CC2O` (centres undefined), for which the growth inhibition was 36.9% (inactive) and 14.3% (inactive).

For `CC(=O)[O-].[O-]c1c(Cl)cc(Cl)cc1/C=N/Nc1ccccn1.[Zn+2]`, the growth inhibition was 96.5% (active).

For the molecule `O=C(c1ccccc1)C(c1ccccc1)C(O)c1ccc([N+](=O)[O-])cc1` (centres undefined), the growth inhibition was 96% (active) and 98.2% (active).

Consider `Clc1nc(Cl)c(Cl)c(Cl)n1`, for which the growth inhibition is 64% (inactive).

Regarding `COc1cccc2c1C(=O)c1c(O)c3c(c(O)c1C2=O)C[C@@](O)(C(C)=O)C[C@@H]3OC1CC(N(C)C)C(O)C(C)O1` (some centres undefined), the growth inhibition is 86.5% (active).

For `CN1C(c2ccccc2)CC(=NOCc2ccccc2)CC1c1ccccc1` (centres undefined), the growth inhibition was 78.5% (active).
